Results on 40 sequences are retold here after the OligoGym collection.
Note: reference of the scale not given here.

For one assay, the target named is SLC2A8. The experiment in a line: pooled miR-30 sensor sort-seq; sequence = guide strand. Particulars: shRNA.
As to ATTAGCTGCACACAGGAGCCGA, the sensor-assay potency score (higher = more potent) was -0.991.
Same read-out and setting: as for TTGGTGAGGACGCAGATGCCTG, the figure is -1.08.
ATCTCTGACATGAGGAGCCAGG yielded a sensor-assay potency score (higher = more potent) of -1.73.
Still for that read-out and setting: as for TCTGCATAGAACATGACGGCGT, the figure is -0.336.
TGAGTCAGCAGGAAGCGCGGGG yielded a sensor-assay potency score (higher = more potent) of -0.717.
Regarding TGAACACCATGACCACACCTGA, the sensor-assay potency score (higher = more potent) is -0.865.
Sequence TTTGTTCCAGAGTCTTTCCTTT returned a sensor-assay potency score (higher = more potent) of 0.354.
On to TTAGCTGCACACAGGAGCCGAG, for which the sensor-assay potency score (higher = more potent) was -0.983.
Same read-out and setting: for ATTTCGGAGATGTAGACCGGGG the value was -0.598; for AAAAGGACACTGAAGATGCAGA, -0.924; for TTTAGTTTCAGGGACACAGAAC, -0.989.
TAGCTGCACACAGGAGCCGAGC returned a sensor-assay potency score (higher = more potent) of -1.45.

The next assay addresses SLC30A10. Described as above. The conditions noted are these: shRNA.
ATTTGAAACATTCTATAGCTGC registered a sensor-assay potency score (higher = more potent) of -0.495.
For TAAGCTATGATCTCACCTGAGC, the sensor-assay potency score (higher = more potent) is -0.73.
TCTTTGAACACTGTATCCGCAG came in with a sensor-assay potency score (higher = more potent) of -0.212.
Turning to TTAAGCTATGATCTCACCTGAG, the sensor-assay potency score (higher = more potent) was -0.235.
Still for that read-out and setting: for TCTGAGAATATTTTCTACCTTA the value was -0.0606; for TTAAGCATTTGAAACATTCTAT, 0.231.
For TAACACTGCCAGTTACACGGGT, the sensor-assay potency score (higher = more potent) is -0.383.
On to TTTGTTAAGACTTTGTCCGTGG, for which the sensor-assay potency score (higher = more potent) worked out at 0.766.
TTTTGTTAAGACTTTGTCCGTG displayed a sensor-assay potency score (higher = more potent) of 0.41.
Turning to TTTTGGGACCATCTGTAGCAGA, the sensor-assay potency score (higher = more potent) is -0.988.
Regarding TTAGCTAGAAGTTCTAATCAGT, the sensor-assay potency score (higher = more potent) was determined as 0.384.
Same read-out and setting: as for TTAGAAACAAGAACTTCTTTGA, the figure is 0.415.

A further assay deals with SLC30A1. The assay is described as above. The conditions noted are these: shRNA.
The sequence TTTACTACTACAATCACTGAAC came in with a sensor-assay potency score (higher = more potent) of -0.0512.
For the sequence TTTTCAGCTTTAGTCCTCCTGG, the sensor-assay potency score (higher = more potent) is -0.574.
Still for that read-out and setting: as for TTAAGTAATGGATAGGTTGTGT, the figure is -0.332; as for TTCTTCTCTAGATTGTTACTAA, -0.537.
For TTAATCTCTATCACAACAGCAG, the sensor-assay potency score (higher = more potent) turned out to be 0.193.
Sequence TTTGTTTAGGAACAGTTTGTAG had a sensor-assay potency score (higher = more potent) of -1.09.
TTCACTTGTACTTCCACTGTAT had a sensor-assay potency score (higher = more potent) of 0.732.
As for TTGATTTAGAGCCTACACTAGC, the sensor-assay potency score (higher = more potent) is -0.669.
TAGTGTCCCACAACATTGCTTC registered a sensor-assay potency score (higher = more potent) of 0.199.
On the same count and under the same terms, as for TAATCTCTATCACAACAGCAGG, the figure is -1.43.
In the case of TACACTAGCAAATTCAGGCTGA, the sensor-assay potency score (higher = more potent) amounted to 0.702.
The same measure, in the same setting: for TAGATTGTTACTAAGTTCTAAA the value was -0.976.

Another assay concerns the target SLC34A1. The description is as above. The conditions noted are these: shRNA.
TTGGAACCCAGTGTGAGCGGGT: the sensor-assay potency score (higher = more potent) amounted to 0.313.
TTGACTAGGAGGATGAGGCAGG showed a sensor-assay potency score (higher = more potent) of 0.548.
Turning to TCCGTATTGATGACCTTCTGGA, the sensor-assay potency score (higher = more potent) is -0.714.
TTCAGGGAGTGCATCCAGCGAG came in with a sensor-assay potency score (higher = more potent) of -0.619.
